Data from PubChem BioAssay AID1030 (National Center for Advancing Translational Sciences (NCATS), 2008).
In all, about 220,000 compounds went through this assay and about 16,000 (7.3%) were called active. Roughly 25% stayed inconclusive and do not appear here. The entries come from a sample that favours actives as a whole. Values without a mark were called inactive. Calls come from the whole dose curve; as a rule, active = well fitted inhibition curve with a large enough effect (not every such curve was filed as active); inconclusive = small, poorly fitted or top-dose-only effect, or another doubt; inactive = no such curve, though single readings can be large or run the other way.

Target: Aldehyde dehydrogenase 1A1 (Homo sapiens) (UniProt P00352)
Sequence (P00352 whole entry, looked up): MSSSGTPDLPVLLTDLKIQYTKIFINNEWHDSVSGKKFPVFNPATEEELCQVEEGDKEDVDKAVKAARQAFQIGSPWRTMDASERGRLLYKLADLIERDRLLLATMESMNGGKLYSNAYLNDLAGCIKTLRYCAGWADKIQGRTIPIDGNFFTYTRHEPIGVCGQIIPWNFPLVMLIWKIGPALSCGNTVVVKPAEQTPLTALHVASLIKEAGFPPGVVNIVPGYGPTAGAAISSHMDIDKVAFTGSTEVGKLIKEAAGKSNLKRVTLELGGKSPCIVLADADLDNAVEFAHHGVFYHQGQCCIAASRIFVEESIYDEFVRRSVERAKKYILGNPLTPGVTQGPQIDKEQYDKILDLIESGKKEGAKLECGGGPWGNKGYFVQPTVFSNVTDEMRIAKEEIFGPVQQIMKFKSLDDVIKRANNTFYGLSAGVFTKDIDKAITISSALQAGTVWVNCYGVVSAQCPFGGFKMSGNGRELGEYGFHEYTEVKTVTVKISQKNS
Assay: qHTS Assay for Inhibitors of Aldehyde Dehydrogenase 1 (ALDH1A1);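 for activity, negative = inhibition: plate controls were no enzyme wells and a reference inhibitor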
Conditions: Purified ALDH1A1, NADH fluorescence, propionaldehyde substrate; series mostly up to 75.3 µM; activity, negative = inhibition: at the top concentration
Potency is the fitted concentration of half-maximal effect.

Row | Structure (SMILES) | activity, negative = inhibition | Potency
1 | COc1cc(SC)ccc1C(=O)Nc1nc(C)cs1 | 7.61% | –
2 | N#Cc1ccc(Oc2ccc(C(F)(F)F)cc2NC(=O)c2ccc(F)cc2)cc1 | 0.449% | –
3 | Cc1ccnc(NS(=O)(=O)c2ccc(NC(=O)c3ccc(S(=O)(=O)N(C)C)cc3)cc2)n1 | -8.71% | –
4 | Fc1cccc(CSc2nnc3ccc(-c4ccncc4)nn23)c1 | 4.55% | –
5 | O=C(COC(=O)c1cnc(Cl)c(Cl)c1)NCc1ccco1 | – | 20 µM (active)
6 | COc1ccc(OCC(=O)OCC(=O)Nc2ccc(S(=O)(=O)N3CCCCC3)cc2)cc1 | – | 10 µM (active)
7 | CC1=CC(=C(C#N)c2nc3ccccc3s2)C=C(C)N1c1ccc(F)cc1F | -9.49% | –
8 | CCOC(=O)N1CCN(C(=O)CN(c2ccc(C)c(C)c2)S(=O)(=O)c2ccccc2)CC1 | 1.51% | –
9 | CCn1cc(C(=O)NCC2CCCO2)c(=O)c2cc(S(=O)(=O)N3CCCCC3)ccc21 (stereo not drawn) | – | 15.8 µM (active)
10 | COc1ccc2nc(Nc3nc(-c4cc5ccccc5oc4=O)cs3)sc2c1 | 1.54% | –
11 | NC(=O)COC(=O)c1cc(S(=O)(=O)N2CCN(c3ccccc3)CC2)ccc1Cl | 2.01% | –
12 | Cc1ccc(S(=O)(=O)N(C)C)cc1NC(=O)/C=C/c1cccs1 | – | 0.447 µM (active)
13 | COc1cccc(NC(=O)CN(C)C(C)C(=O)Nc2ccc(C#N)cc2)c1 (stereo not drawn) | 1.94% | –
14 | O=C(CSc1nc2c(cnn2-c2ccc(F)cc2)c(=O)[nH]1)N1CCCCCC1 | – | 0.126 µM (active)
15 | COc1ccc(C(=O)Nc2cccnc2)cc1C(=O)Nc1cccnc1 | 8.94% | –
16 | CCOC(=O)c1sc(NC(=O)CSc2ncccn2)c(C#N)c1C | – | 28.2 µM (active)
17 | O=C(CC12CC3CC(CC(C3)C1)C2)NCc1ccco1 | -7.67% | –
18 | O=C(/C=C/c1ccccc1)c1ccoc1 | 2.74% | –
19 | COc1cc(OC)nc(N/N=C(\c2ccccc2)c2ccncc2)n1 | -13.5% | –
20 | O=C(CN1C(=O)/C(=C/c2ccccc2F)Sc2ccccc21)NCc1cccnc1 | – | 20 µM (active)
21 | CC(O)[C@@H](N)C(=O)O (stereo partly drawn) | 16.9% | –
22 | NC(=O)C1CCN(C2OC(=O)c3ccccc32)CC1 (stereo not drawn) | -5.84% | –

Row | Structure (SMILES) | activity, negative = inhibition | Potency
23 | COc1ccc(OC)c(S(=O)(=O)Nc2cccc(-c3ccc4nncn4n3)c2)c1 | 0.157% | –
24 | COc1ccc(/C=C/CN2CCN(Cc3ccc(C)cc3)C(CCO)C2)cc1 (stereo not drawn) | -1.88% | –
25 | O=C(O)c1ccc2c(c1)C(=O)N(NC(=O)c1ccc(O)cc1)C2=O | 1.02% | –
26 | COc1ccc(C(=O)NNC(=O)c2cnccn2)cc1[N+](=O)[O-] | -11.7% | –
27 | C/C(=N/NC(=O)C1COc2ccccc2O1)c1ccco1 (stereo not drawn) | 6.2% | –
28 | C=CCNc1nc(Nc2ccc(Cl)cc2)nc(OC)n1 | 5.03% | –
29 | CN(C)/C=C(/C(=O)c1ccc(F)cc1)S(=O)(=O)c1ccc(F)cc1 | -0.904% | –
30 | CCOC(=O)CN(C)Cc1c[nH]c2ccccc12 | – | 22.4 µM (active)
31 | COc1cc(OC)cc(C(=O)NCCSCc2ccco2)c1 | 5.75% | –
32 | CC1CCCC(C)N1/N=C/c1ccccc1OC(F)F (stereo not drawn) | -0.166% | –
33 | Nc1ccc(Oc2ccc(Cl)cc2)cc1 | -10.1% | –
34 | COC(=O)c1sc(C(F)(F)F)c(-c2ccccc2)c1S(=O)(=O)N(C)C | 1.08% | –
35 | C=CCN(CC=C)S(=O)(=O)c1ccc(C(=O)Nc2nc3c(s2)CCc2ccccc2-3)cc1 | 2.39% | –
36 | Cc1cc(NC(=O)CSc2nc3ccccc3n2CC(C)C)no1 | 2.17% | –
37 | Cc1cccc(-n2c(Cc3cc(=O)[nH]c(=O)[nH]3)nnc2SCC(=O)Nc2cccc(C(F)(F)F)c2)c1 | -2.03% | –
38 | Cc1cc2c(c(=O)n1Cc1ccco1)C(c1ccccc1)C(C#N)=C(N)O2 (stereo not drawn) | 5.32% | –
39 | O=c1oc2ccccc2cc1-c1csc(Nc2ccc(O)cc2)n1 | -10.9% | –
40 | COc1cc(N2C(=O)c3ccccc3C2=O)c(Cl)cc1C(=O)OCC(=O)N1CCOCC1 | -4.16% | –
41 | Cc1ccc(Nc2c(F)c(F)c(F)c(F)c2C(=O)O)c(C)c1 | 1.05% | –
42 | C/C(=N\N1CCN(Cc2ccc(C)cc2)CC1)c1ccco1 | 2.4% | –
43 | Cc1cc([N+](=O)[O-])nn1Cc1ccc(F)cc1 | -5.09% | –
44 | O=C(c1cc(-c2ccccc2O)on1)N1CCCC1 | -10.4% | –

Row | Structure (SMILES) | activity, negative = inhibition | Potency
45 | COC(=O)c1ccc(NC(=O)CSc2nnc(Cc3cccn3C)n2-c2ccc(F)cc2)cc1 | – | 22.4 µM (active)
46 | Cc1c(NC(=O)CSc2nnnn2-c2ccc(C(=O)O)cc2)c(=O)n(-c2ccccc2)n1C | -1.93% | –
47 | O=C(Nc1ccn(Cc2ccccc2)n1)c1n[nH]c([N+](=O)[O-])c1Cl | -1.46% | –
48 | O=C(NCCCN1CCOCC1)c1ccc([N+](=O)[O-])cc1[N+](=O)[O-] | 2.46% | –
49 | COc1ccc(OC)c(C(=O)c2coc3ccc(O)c(CN4CCOCC4)c23)c1 | -9.73% | –
50 | CC1CC(=O)Nc2ccccc2N1S(=O)(=O)c1cccs1 (stereo not drawn) | 6.68% | –
51 | CCC1CCCCN1C(=O)CSc1nc(C)cc(C)n1 (stereo not drawn) | -4.6% | –
52 | Cc1ccccc1N/N=C/c1ccc(N2CCOCC2)cc1 | – | 8.91 µM (active)
53 | C/C(=N\NC(=O)c1cccc(N2CCCC2=O)c1)c1ccc(N)cc1 | -7.57% | –
54 | Nc1nc(O)c(CC(=O)O)s1 | 3.26% | –
55 | CSc1nnc(SCc2nc3sc(C(=O)O)c(C)c3c(=O)[nH]2)s1 | – | 7.08 µM (active)
56 | COc1ccccc1NC(=O)C1=C(C)Nc2nnnn2C1c1cccc(Br)c1 (stereo not drawn) | -5.9% | –
57 | O=C(CCC(=O)c1cccs1)NC1CCCCCC1 | -13.8% | –
58 | Cc1[nH]c(=O)c(C(=O)/C=C/c2ccccc2)c2c1CCCC2 | 4.06% | –
59 | CN(C)S(=O)(=O)c1ccc(NC(=O)N2CCOCC2)cc1 | 7.69% | –
60 | COc1ccc(CS(=O)/C(Cl)=C(/Cl)C(=O)Nc2ccc(OC)nc2)cc1 (stereo not drawn) | – | 8.91 µM (active)
61 | Cc1ccc(C(=O)N2CCCCCC2)cc1Br | 7.25% | –
62 | O=C(NC(=S)Nc1ccc(S(=O)(=O)Nc2ncccn2)cc1)c1cccc(Br)c1 | – | 10 µM (active)
63 | CCc1nnc(NS(=O)(=O)c2ccc(N=Cc3c(C)[nH]n(-c4ccc(C)cc4)c3=O)cc2)s1 | -7.49% | –
64 | CCC(C)(C)NC(=O)CN(C(=O)CCC(=O)Nc1cc(C)ccn1)c1ccc2c(c1)OCCO2 | 2.32% | –
65 | COc1ccc(C(=O)COC(=O)COc2ccc(C)c(C)c2)cc1 | -12.5% | –
66 | CCCCN1C(=S)NC[C@@H]1C(C)CC (stereo partly drawn) | 6.56% | –

Row | Structure (SMILES) | activity, negative = inhibition | Potency
67 | COc1ccc(-c2nn(-c3ccccc3)cc2/C=C\C(=O)N2CCOCC2)cc1[N+](=O)[O-] | 10.2% | –
68 | Cc1c(NC(=O)Nc2ccccc2)cccc1[N+](=O)[O-] | -4.7% | –
69 | COc1ccccc1C(c1nnnn1C(C)(C)C)N1CCN(Cc2ccccc2)CC1 (stereo not drawn) | – | 20 µM (active)
70 | Clc1cccc(N=C2NN=C(c3ccc4c(c3)OCCO4)CS2)c1 | – | 28.2 µM (active)
71 | CC(=O)Nc1ccc(/C=N/NC(=O)c2cccs2)cc1 | 3.71% | –
72 | CCOC(=O)Cn1c(=O)oc2cc(S(=O)(=O)NCC3CCCO3)ccc21 (stereo not drawn) | 1.27% | –
73 | CN(CC(=O)N1CCN(c2ccccc2)CC1)S(=O)(=O)c1cccs1 | 7.8% | –
74 | COc1ccc(OCC(=O)NCCc2ccc(S(N)(=O)=O)cc2)cc1 | 38.9% | –
75 | O=C(/C=C/c1ccc(Cl)cc1)Nc1ccc(S(=O)(=O)Nc2ncccn2)cc1 | 1.56% | –
76 | COc1ccc(/C=C(/CC(=O)Nc2ccc(C)cc2)c2nc3ccccc3s2)cc1 | -4.33% | –
77 | Cn1c(=O)c2c(nc(OCc3cccnc3)n2Cc2ccccc2)n(C)c1=O | – | 10 µM (active)
78 | CC(=O)Nc1ccc(NC(=O)COc2ccc(S(=O)(=O)NC(C)c3ccccc3)cc2)cc1 (stereo not drawn) | 7.35% | –
79 | O=C(CN1CCN(C/C=C/c2ccccc2)CC1)Nc1ccc(F)cc1F | 9.94% | –
80 | COC(=O)Cc1csc(Nc2c(C)n(C)n(-c3ccccc3)c2=O)n1 | 11.6% | –
81 | CC(=O)NCC(=O)N(Cc1ccco1)C1(C(=O)NC2CCCC2)CCCCC1 | -4.75% | –
82 | COc1ccc(S(=O)(=O)NCC2CCCN(C(=O)c3occc3C)C2)cc1 (stereo not drawn) | – | 4.47 µM (active)
83 | CN1C=CC=C/C1=C1\SC(=S)N(Cc2ccccc2)C1=O | – | 12.6 µM (active)
84 | O=c1[nH][nH]c(=O)c2cc(N3CCCC3)ccc12 | -1.14% | –
85 | Cc1ccc(SCC(=O)Nc2ccc3c(c2)OCCO3)cc1 | -11.8% | –
86 | Cc1cc(C)cc(NC(=S)NCc2ccc(F)cc2)c1 | -1.59% | –
87 | Cc1cccc(NC(=S)NCCc2ccc(F)cc2)c1C | -1.95% | –
88 | Cc1ccccc1NS(=O)(=O)CCCCC(Cl)(Cl)Cl | -3.72% | –

Row | Structure (SMILES) | activity, negative = inhibition | Potency
89 | CCOCCCN(C(=O)Cn1nnc(-c2ccc(OC)c(OC)c2)n1)C(CC)C(=O)NC1CCCC1 (stereo not drawn) | 1.58% | –
90 | CCc1nnc(NC(=O)CSc2nc3ccccc3c(=O)n2CCCOC)s1 | -2.48% | –
91 | O=S(=O)(Cc1ccccc1)c1nc2ccccc2n1Cc1ccccn1 | 2.81% | –
92 | COc1ccc(CCn2nnnc2C(c2ccccc2)N2CCN(C)CC2)cc1OC (stereo not drawn) | -4.68% | –
93 | C=CCn1c(-c2ccccc2OCC)n[nH]c1=S | -15% | –
94 | O=c1[nH]n(-c2ccc([N+](=O)[O-])cc2)c(=O)c2ccccc12 | 0.106% | –
95 | C=CCC(CC=C)(C(N)=O)c1ccccc1 | 0.196% | –
96 | CC(C)(C)N(Cc1ccccc1)C(=O)COC(=O)CCc1c[nH]c2ccccc12 | -11.5% | –
97 | CNC(=O)NC(=O)C(C)N1CCN(C/C=C/c2ccccc2)CC1 (stereo not drawn) | -7.23% | –
98 | CCO[C@@H]1OC(C(=O)N2CCOCC2)=C[C@H](C)[C@H]1CCCO | 2.13% | –
99 | CN1CCN(NC(=O)c2ccc(S(=O)(=O)N3CCCCCC3)cc2)CC1 | -2.19% | –
100 | O=C(CCl)NNc1cccc(Cl)n1 | – | 10 µM (active)
101 | C=CCN1C(=O)C(O)(CC(=O)c2ccccn2)c2ccccc21 (stereo not drawn) | – | 0.355 µM (active)
102 | O=C(CN1C(=O)NC2(CCCC2)C1=O)NCC1CCCO1 (stereo not drawn) | 2.37% | –
103 | CCOC(=O)/C=c1\s/c(=C\c2ccc(C#N)cc2)c(=O)n1CC(=O)Nc1cccc(C)c1C | 1.24% | –
104 | CCc1ccc(CN2C(=O)c3ccccc3C2C(=O)NCC2CCCO2)cc1 (stereo not drawn) | -11.7% | –
105 | CSc1nc(O)c(Cc2ccccc2)c(=O)[nH]1 | -0.847% | –
106 | O=C(CCn1ccc([N+](=O)[O-])n1)Nc1nccs1 | 1.26% | –
107 | Cc1nonc1NC(=O)CSc1nc2ccccc2cc1C#N | 4.78% | –
108 | O=C1NC(c2cccc(Cl)c2)Nc2ccccc21 (stereo not drawn) | 2.54% | –
